In PubChem BioAssay one finds composite z-score and z-score data, which are given here for four compounds.

Structures are written as SMILES. Activity calls are given as the source filed them. Unless noted, no rule for the calls is given here.

Experiment [1] can be described thus: compounds binding Alexa647 anti-His antibody – biochemical, small-molecule microarray, 635 nm fluorescence, artefact control for SMM control protein annotation, primary screen (AID 1128).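 Also: score merges feature fluorescence with signal-to-noise for each printed compound spot.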 The conditions noted are these: higher = more signal.
Experiment [2] has as its system Human papillomavirus type 1a E7 protein (residues 1-88). As to the kind of experiment: HPV1a E7 small-molecule binders, primary screen, biochemical, small-molecule microarray, residues 1-88, 635 nm (AID 1129). The conditions noted are these: small-molecule microarray binding, fluorescence 635 nm; higher = more signal.
In experiment [3] the target is Focal adhesion kinase 1 (Homo sapiens) (UniProt Q05397). Briefly: PTK2 protein binding on printed compound slides – biochemical, small-molecule microarray, 635/667 nm fluorescence, BSA, DTT, primary screen (AID 1130).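 Also: composite of spot emission at 667 nm and signal to noise over triplicate slides.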 The conditions noted are these: 635 nm fluorescence, higher = more signal.
Focal adhesion kinase 1 (Homo sapiens), sequence (Q05397 whole entry, looked up): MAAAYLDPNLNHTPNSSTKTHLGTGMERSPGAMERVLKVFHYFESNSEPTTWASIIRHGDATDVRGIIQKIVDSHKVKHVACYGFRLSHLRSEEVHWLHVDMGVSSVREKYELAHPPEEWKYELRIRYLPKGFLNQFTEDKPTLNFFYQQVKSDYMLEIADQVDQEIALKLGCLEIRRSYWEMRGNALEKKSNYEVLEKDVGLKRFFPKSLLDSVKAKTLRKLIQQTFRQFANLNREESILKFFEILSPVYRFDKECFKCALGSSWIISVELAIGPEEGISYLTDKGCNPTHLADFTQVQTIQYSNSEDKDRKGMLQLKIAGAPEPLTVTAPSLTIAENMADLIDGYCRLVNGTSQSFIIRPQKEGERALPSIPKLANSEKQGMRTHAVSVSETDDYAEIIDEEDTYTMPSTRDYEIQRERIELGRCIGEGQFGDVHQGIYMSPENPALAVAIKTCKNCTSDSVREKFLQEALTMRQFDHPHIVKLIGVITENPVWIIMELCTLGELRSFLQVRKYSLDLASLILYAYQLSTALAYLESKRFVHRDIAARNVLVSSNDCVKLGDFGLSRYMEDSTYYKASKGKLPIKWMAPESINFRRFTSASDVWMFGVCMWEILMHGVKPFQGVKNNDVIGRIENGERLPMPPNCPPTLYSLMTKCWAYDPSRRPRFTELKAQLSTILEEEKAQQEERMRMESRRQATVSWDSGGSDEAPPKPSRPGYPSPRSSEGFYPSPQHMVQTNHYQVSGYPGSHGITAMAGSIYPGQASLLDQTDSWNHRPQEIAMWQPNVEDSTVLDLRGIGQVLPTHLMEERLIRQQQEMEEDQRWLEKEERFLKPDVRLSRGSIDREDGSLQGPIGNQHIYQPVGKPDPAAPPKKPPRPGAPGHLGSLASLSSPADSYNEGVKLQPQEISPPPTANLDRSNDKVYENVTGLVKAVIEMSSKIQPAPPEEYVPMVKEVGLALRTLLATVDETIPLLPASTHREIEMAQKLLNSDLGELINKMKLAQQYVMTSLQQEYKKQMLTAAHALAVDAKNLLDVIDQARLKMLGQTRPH
Experiment [4] has as its system Fibrinogen (Alexa647-labelled). Briefly: Alexa647-fibrinogen binding to printed small molecules – biochemical, small-molecule microarray, 635/667 nm fluorescence, artefact control for SMM control-protein annotation, profiling panel (AID 1131).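 Also: z-score merges 667 nm fluorescence with per-spot signal-to-noise over triplicate slides.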 The conditions noted are these: fibrinogen-A647 binding fluorescence, higher = more signal.
Experiment [5] concerns the target Follistatin (Homo sapiens) (UniProt P19883). Briefly: FST protein binding to printed compounds – biochemical, small-molecule microarray, 635/667 nm fluorescence, primary screen (AID 1132). The conditions noted are these: 635 nm fluorescence, higher = more signal.
Experiment [6] deals with Fibroblast growth factor 2 (Homo sapiens) (UniProt P09038). As to the kind of experiment: basic fibroblast growth factor binding to printed compounds – biochemical, small-molecule microarray, 635/667 nm fluorescence, primary screen (AID 1133). The conditions noted are these: FGF2, fluorescence 635/667, higher = more signal.
Fibroblast growth factor 2 (Homo sapiens), sequence (P09038 whole entry, looked up): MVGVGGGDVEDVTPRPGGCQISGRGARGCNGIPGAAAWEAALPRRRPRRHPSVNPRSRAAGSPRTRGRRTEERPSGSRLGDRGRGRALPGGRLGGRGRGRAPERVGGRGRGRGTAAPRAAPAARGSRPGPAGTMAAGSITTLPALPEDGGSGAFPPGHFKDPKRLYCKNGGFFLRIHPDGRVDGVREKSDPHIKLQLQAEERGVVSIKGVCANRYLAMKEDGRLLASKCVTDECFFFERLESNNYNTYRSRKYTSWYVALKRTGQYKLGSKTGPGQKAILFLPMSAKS
Experiment [7] is described as follows: JC-1 mitochondrial potential readout, lung cancer cells – cell-based, A549, JC-1 fluorescence, basal, 24 h, 100 nL, profiling panel (AID 1138).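 Also: A549 lung adenocarcinoma cells under basal conditions with no added stimulus; test concentration not given here.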 The conditions noted are these: higher = more signal.
For experiment [8], the system named is Lefty1. As to the kind of experiment: Lefty1 protein binding to printed compounds – biochemical, small-molecule microarray, 635/667 nm fluorescence, primary screen (AID 1139). The conditions noted are these: fluorescence 635/667, higher = more signal.
In experiment [9] the test system is wheat germ agglutinin (Triticum aestivum), Alexa647-labelled. Briefly: Alexa647-WGA lectin binding to printed small molecules – biochemical, small-molecule microarray, 635/667 nm fluorescence, artefact control for SMM control-protein annotation, profiling panel (AID 1140).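 Also: score merges 667 nm feature emission with signal to noise over triplicate slides.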 The conditions noted are these: WGA-A647 binding, 635 nm fluorescence, higher = more signal.

The target of experiment [10] is Luciferin 4-monooxygenase (Photinus pyralis) (UniProt P08659). As to the kind of experiment: inhibition of purified Photinus pyralis luciferase – biochemical, luminescence, purified enzyme, 2006 set, primary screen (AID 1141).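 Also: cell-free assay with purified firefly luciferase at 100 ng per well in PBS; test concentration not given here.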 The conditions noted are these: purified firefly luciferase, SteadyGlo luminescence, 30 min; higher = more signal, called active from +8 up or from −8 down.
Luciferin 4-monooxygenase (Photinus pyralis), sequence (P08659 whole entry, looked up): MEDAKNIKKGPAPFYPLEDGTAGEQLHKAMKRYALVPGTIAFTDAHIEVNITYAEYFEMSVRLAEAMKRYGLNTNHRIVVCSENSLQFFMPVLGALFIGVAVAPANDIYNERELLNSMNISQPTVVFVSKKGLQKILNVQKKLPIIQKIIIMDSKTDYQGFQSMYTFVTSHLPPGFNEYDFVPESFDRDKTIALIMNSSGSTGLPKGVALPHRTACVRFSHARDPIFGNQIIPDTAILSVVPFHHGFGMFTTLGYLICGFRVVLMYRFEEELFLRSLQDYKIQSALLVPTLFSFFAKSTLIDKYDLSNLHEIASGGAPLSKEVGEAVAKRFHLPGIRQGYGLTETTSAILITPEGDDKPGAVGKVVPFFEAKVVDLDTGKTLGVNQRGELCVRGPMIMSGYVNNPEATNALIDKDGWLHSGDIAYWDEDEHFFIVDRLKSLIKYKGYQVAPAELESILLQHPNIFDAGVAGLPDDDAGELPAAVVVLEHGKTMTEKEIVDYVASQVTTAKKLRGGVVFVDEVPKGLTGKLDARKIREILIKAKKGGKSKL

In experiment [11] the test system is Wnt5a (protein binding on small-molecule microarray). Briefly: small molecules binding Wnt5a protein – biophysical, small-molecule microarray, 635/667 nm fluorescence, primary screen (AID 1142).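 Also: fluorescence read at 667 nm with signal to noise per printed feature.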 The note with it: 635 nm fluorescence, higher = more signal.
Experiment [12] can be described thus: ATP-based viability of Huh7 replicon cells – cell-based, CellTiter-Glo luminescence, basal, 48 h, cytotoxicity control for HCV replication inhibitor project, primary screen (AID 1143).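 Also: Huh7 hepatoma cells carrying a hepatitis C replication reporter with no stimulus; test concentration not given here.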 The conditions noted are these: higher = more signal, called active from +8 up or from −8 down.
Experiment [13] can be described thus: Pseudomonas biofilm growth suppression – PAO1 strain, BacTiter-Glo luminescence, LB-PBS, primary screen (AID 1144). The conditions noted are these: P. aeruginosa PAO1 biofilm, 12 h, higher = more signal.
The nature of experiment [14]: basal CRE-LacZ reporter activity in PC12 – cell-based, unstimulated, primary screen (AID 1145). The conditions noted are these: no forskolin, luminescence, 4.5 h, higher = more signal, called active from +8 up or from −8 down.
Experiment [15] in a line: forskolin-driven CRE-LacZ activity in PC12 – cell-based, CRE-LacZ reporter, forskolin-stimulated, primary screen (AID 1146).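 Also: PC12 cells with 6xCRE LacZ reporter stimulated by forskolin 10 µM; beta-galactosidase reporter signal reflecting CREB driven transcription.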 The note with it: luminescence, 4.5 h, higher = more signal, called active from +8 up or from −8 down.
Experiment [16] addresses Streptavidin (Streptomyces avidinii) (UniProt P22629). As to the kind of experiment: compounds binding control protein streptavidin – biophysical, small-molecule microarray, 635/667 nm fluorescence, artefact control for SMM compound annotation, primary screen (AID 1147).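 Also: signal reflects streptavidin binding to arrayed compounds as a control protein.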 The note with it: higher = more signal.
The nature of experiment [17]: probe aInhba binding on compound microarray – biochemical, small-molecule microarray, 635/667 nm fluorescence, primary screen (AID 1148).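 Also: score merges 667nm spot fluorescence with signal-to-noise for antibody binding to printed compounds.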 The conditions noted are these: higher = more signal.
Experiment [18] has as its target Torsin-1A (Homo sapiens) (UniProt O14656). As to the kind of experiment: TOR1A wild-type binding on microarray – cell lysate, small-molecule microarray, lysate, 635/667 nm, primary screen (AID 1149). The conditions noted are these: COS7 hTOR1A-WT lysate, 635 nm fluorescence, higher = more signal.
Experiment [19] has the same target. Briefly: torsin A mutant lysate binding on microarrays – cell lysate, small-molecule microarray, COS7 lysate, 635/667 nm fluorescence, primary screen (AID 1150).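 Also: score pools 667 nm emission and signal to noise measuring lysate protein binding.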 The note with it: COS7 hTOR1A mutant lysate, 635 nm fluorescence, higher = more signal.
Experiment [20] deals with Sonic hedgehog protein (Shh). Briefly: Sonic hedgehog microarray binding compounds – biochemical, small-molecule microarray, 635/667 nm fluorescence, primary screen (AID 1151).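 Also: Shh protein binding to compounds spotted on small-molecule microarray slides; score combines spot fluorescence intensity with signal-to-noise across triplicate slides.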 The conditions noted are these: 635 nm fluorescence, higher = more signal.

Follistatin (Homo sapiens), sequence (P19883 whole entry, looked up): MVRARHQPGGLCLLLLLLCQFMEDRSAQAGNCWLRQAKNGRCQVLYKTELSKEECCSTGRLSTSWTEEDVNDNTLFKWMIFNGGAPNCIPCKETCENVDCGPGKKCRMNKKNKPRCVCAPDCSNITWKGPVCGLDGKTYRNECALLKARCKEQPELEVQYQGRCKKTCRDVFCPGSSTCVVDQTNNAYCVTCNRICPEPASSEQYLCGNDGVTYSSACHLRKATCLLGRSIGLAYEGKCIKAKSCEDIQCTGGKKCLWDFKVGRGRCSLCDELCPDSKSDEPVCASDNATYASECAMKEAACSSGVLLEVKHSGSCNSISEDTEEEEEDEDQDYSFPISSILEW
Streptavidin (Streptomyces avidinii), sequence (P22629 whole entry, looked up): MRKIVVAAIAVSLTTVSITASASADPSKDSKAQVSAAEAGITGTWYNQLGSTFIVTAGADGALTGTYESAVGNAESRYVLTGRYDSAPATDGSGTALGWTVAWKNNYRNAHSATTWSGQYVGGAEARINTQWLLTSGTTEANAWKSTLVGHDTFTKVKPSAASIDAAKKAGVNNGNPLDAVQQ
Torsin-1A (Homo sapiens), sequence (O14656 whole entry, looked up): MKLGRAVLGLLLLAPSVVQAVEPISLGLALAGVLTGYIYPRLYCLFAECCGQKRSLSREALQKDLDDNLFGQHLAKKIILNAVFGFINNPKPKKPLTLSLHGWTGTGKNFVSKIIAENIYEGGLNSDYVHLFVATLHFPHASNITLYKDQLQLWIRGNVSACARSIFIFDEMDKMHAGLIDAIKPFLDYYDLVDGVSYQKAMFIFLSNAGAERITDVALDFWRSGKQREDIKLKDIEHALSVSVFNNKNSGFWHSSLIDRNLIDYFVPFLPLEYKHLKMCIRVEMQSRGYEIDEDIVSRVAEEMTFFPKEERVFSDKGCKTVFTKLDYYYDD

On to `C=COC[C@@H]1CN2[C@@H](CC[C@@H](C)[C@@H]2c2ccc(Br)cc2)C(=O)O1`, for which the composite z-score in [1] was -0.559; in [2], 0.151; in experiment [3], 0.18; in experiment [4], 0.212; in experiment [5], 0.0793; in experiment [6], -0.285. The composite z-score in experiment [8] is 0.0005; in experiment [9], -0.0681; in experiment [11], -0.219; in experiment [16] it was -0.505; in [17], -0.253; in [18] it was 0.348. Besides, the composite z-score in experiment [19] was -0.051; in [20], -0.211. The z-score in experiment [7] is -1.25; in experiment [10], 0.49 (inactive); in [12], -2.67 (inactive); in experiment [13], -1.06 (inactive); in [14], 6.83 (inactive); in [15], -0.544 (inactive).

As to `CC(C)=CCCC(C)=CCON=C1C[C@@H](O)[C@@H](O)[C@@H]2[C@@H]3C(=O)N(C[C@@H]4CCCO4)C(=O)[C@@H]3CC[C@H]12`, the composite z-score in experiment [1] came out at 1.39; in [2] it was 1.13; in [3], 0.349; in experiment [4], 0.499; in experiment [5], 1.13; in experiment [6] it was 0.945. Besides, the composite z-score in experiment [8] is 1.24; in experiment [9], 0.572; in [11], 0.24; in [16], 0.707; in [17], -0.162; in experiment [18] it was 1.4. Moreover, the composite z-score in experiment [19] came to 1.33; in [20], 1.67. Besides, the z-score in experiment [7] is -0.773; in [10], 0.217 (inactive); in experiment [12], -0.296 (inactive); in experiment [13], 0.175 (inactive); in experiment [14] it was -0.384 (inactive); in experiment [15] it was 0.174 (inactive).

On to `CO[C@H]1COC(=O)[C@@H](C)COC(=O)[C@H](C)NC(=O)CC=C[C@H]1C`, for which the composite z-score is -0.79 in [1]; -0.764 in experiment [2]; -0.113 in [3]; -0.47 in experiment [4]; 1.31 in experiment [5]; 0.871 in [6]. For the same compound, the composite z-score was 1.58 in experiment [8]; -0.379 in experiment [9]; 0.0392 in experiment [11]; -0.639 in [16]; -0.176 in [17]; 1.15 in [18]. Further, the figures for the composite z-score in experiment [19] and in [20] were 0.991 and 1.6, respectively. Also, the z-score in experiment [7] was 0.853; in experiment [10], -0.185 (inactive); in [12], -0.378 (inactive); in [13], 0.371 (inactive); in [14] it was -0.115 (inactive); in experiment [15], -0.959 (inactive).

Turning to `C[C@@H]1C=CCC(=O)OC[C@H]2O[C@@H](C=C[C@@H]2O)[C@H](C)C=CCC(=O)OC1`, the composite z-score was 0.341 in experiment [1]; -0.813 in experiment [2]; 1.7 in experiment [3]; -1.06 in experiment [4]; 1.56 in experiment [5]; 1.98 in [6]. Moreover, the composite z-score in [8] was 1.71; in experiment [9], -0.513; in experiment [11], 0.0051; in experiment [16] it was -0.224; in experiment [17] it was -0.206; in [18], 2.73. Besides, the composite z-score in experiment [19] turned out to be 1.98; in experiment [20], 2.16. In addition, the z-score in experiment [7] was 2.16; in experiment [10] it was -1.82 (inactive); in [12], -1.05 (inactive); in experiment [13], -1.11 (inactive); in experiment [14], 0.344 (inactive); in [15], -0.812 (inactive).
